Sampled rows, rich in hits. Any-hit rate of the full collection: about 3.5%.
GPR151 activ: activators of human GPR151; Q8TDV0; PathHunter beta-arrestin GPR151 cells, luminescence; activation, % at 11.2 µM; 650,000 compounds, 1% hits; AID 1508602; in the data active = activation above about 4.9%;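 note: 0% = median of compound wells and 100% = cells with positive control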
FBW7 act: activators of human E3 ligase FBW7 | AlphaScreen FBW7–phospho-cyclin E peptide binding, activator screen | normalized activity (activation), % at 26.1 µM | 650,000 compounds, 0.13% hits; in the data active = normalized activity above about 1.9%;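 note: purified mutant Fbw7 with reduced substrate affinity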
Target sequence (Q969H0 whole entry, looked up): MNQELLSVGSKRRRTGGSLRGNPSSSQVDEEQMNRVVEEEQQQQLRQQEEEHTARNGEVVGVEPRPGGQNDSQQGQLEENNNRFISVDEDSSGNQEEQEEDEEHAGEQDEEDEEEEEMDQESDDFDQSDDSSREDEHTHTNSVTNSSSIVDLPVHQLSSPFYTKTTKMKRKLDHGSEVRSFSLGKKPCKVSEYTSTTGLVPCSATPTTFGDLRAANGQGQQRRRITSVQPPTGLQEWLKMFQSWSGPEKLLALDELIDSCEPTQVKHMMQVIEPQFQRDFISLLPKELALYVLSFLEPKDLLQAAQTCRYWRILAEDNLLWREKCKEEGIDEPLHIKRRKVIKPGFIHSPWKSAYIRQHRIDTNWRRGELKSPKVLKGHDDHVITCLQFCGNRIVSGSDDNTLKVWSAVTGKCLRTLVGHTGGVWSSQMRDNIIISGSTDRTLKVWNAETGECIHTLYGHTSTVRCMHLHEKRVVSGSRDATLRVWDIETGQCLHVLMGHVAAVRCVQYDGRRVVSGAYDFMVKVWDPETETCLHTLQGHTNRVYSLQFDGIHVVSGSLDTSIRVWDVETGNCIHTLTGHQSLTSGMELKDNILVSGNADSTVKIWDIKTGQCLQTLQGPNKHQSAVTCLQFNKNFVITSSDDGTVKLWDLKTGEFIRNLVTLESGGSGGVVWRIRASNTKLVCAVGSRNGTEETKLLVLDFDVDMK
TEAD-YAP inh: TEAD-YAP interaction inhibition; HEK-TIYL cells, TEAD-Gal4/YAP UAS-luciferase luminescence; inhibition, % at 9.12 µM; 640,000 compounds, 1.4% hits; in the data active = inhibition above about 32%;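 note: 0% = median of test compound wells and 100% = reference inhibitor wells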
MITF inh: blocks human microphthalmia-associated transcription factor | O75030 | AlphaScreen MITF homodimerization, bead proximity signal | inhibition, % at 2.6 µM | 650,000 compounds, 0.91% hits | AID 1259374; in the data active = inhibition above about 50%;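 note: 0% = vehicle wells with protein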
Numbers without * were called inactive; ! = not active in a repeat.

SMILES	GPR151 activ	FBW7 act	TEAD-YAP inh	MITF inh
COc1cc2nc(Cl)nc(NCc3cccc(C(F)(F)F)c3)c2cc1OC	-0.7	0.0	4.9	-8.4
COc1ccccc1C(=O)Nc1ccc(Nc2cc(-n3ccnc3)ncn2)cc1	-0.1	-0.1	36.9*	1.2
O=C(CSc1ncccc1C(=O)O)Nc1ccc2c(c1)OCCO2	-0.2	0.0	62.6*	-0.8
O=C(Nc1ccc(I)cc1)c1ccc(CSc2ccc(Cl)cc2)cc1	1.7	-0.1	0.9	10.5
CCC1(C)Cc2c(sc3nc(SCCc4ccccc4)n(-c4ccccc4)c(=O)c23)CO1 (stereo not given)	-1.0	0.1	-3.4	-0.5
COc1ccccc1Nc1c2c(nc3ncnn13)CCC2	0.0	0.1	-7.3	1.2
CC1CCCN(C2=NC(=O)/C(=C\c3ccc(N(C)C)cc3)S2)C1 (stereo not given)	-0.1	0.0	59.0*	0.0
Cc1c(C(=O)OCC2CCCO2)[nH]c2c1C(=O)CC(c1ccco1)C2 (stereo not given)	-0.2	-0.2	51.7*	32.6
Cc1ccc(S(=O)(=O)N2CCCC2CNC(=O)C(=O)NC2CCCCCC2)cc1 (stereo not given)	0.5	-0.2	9.8	2.6
COc1ccc(C(c2ccc3cccnc3c2O)N2CCOCC2)cc1 (stereo not given)	-0.8	-0.5	80.0*	18.3
O=C(COc1ccc(Br)cc1Br)Nc1ncn[nH]1	0.7	0.3	44.2*	9.1
COc1ccccc1OCC(=O)Nc1nccs1	-8.1	-0.2	15.1	3.6
CC(Nc1ncnc2sccc12)c1ccccc1 (stereo not given)	3.0	-0.1	53.0*	-4.0
Brc1ccc(C2C=C(c3cccc(Br)c3)Nc3nnnn32)cc1 (stereo not given)	0.6	0.7	-8.4	0.9
C/C=C/c1ccc(OCCNC)c(OC)c1	-1.6	0.0	7.5	41.7
COc1ccc(N2C(=O)NC(=O)/C(=C/c3c(C)n(C)c4ccccc34)C2=O)cc1	0.1	-0.1	2.2	7.5
CC(C)N(CCNc1nc(-c2ccc(C(=O)NC3CC3)cc2)nc2c1ncn2-c1ccsc1)C(C)C	-0.6	0.0	60.3*	-8.7
COC(=O)/C=C\c1nn(-c2ccccc2)nc1C#N	-0.2	-0.3	60.0*	4.9
CCC1=NN2C(=N)/C(=C/c3cc(Br)c(OCCOc4ccc(Br)cc4)c(OC)c3)C(=O)N=C2S1	1.7	0.0	-16.3	2.0
COc1ccc(C(NC(C)=O)c2ccc3cccnc3c2O)cc1 (stereo not given)	0.4	-1.8	85.8*	47.9
O=C(COc1ccccc1[N+](=O)[O-])NC(=S)Nc1ccccc1N1CCOCC1	-0.6	0.1	-6.8	2.5
O=C(CC1SC(=O)N(CC(=O)c2ccccc2)C1=O)Nc1ccccc1 (stereo not given)	2.5	0.1	-0.1	-3.3
Cc1cccc(NC(c2ccc(F)cc2)c2ccc3cccnc3c2O)n1 (stereo not given)	-1.7	-0.3	85.8*	26.0
CC(=O)C1=C(O)C(=O)N(CCN2CCOCC2)C1c1ccc(C)cc1 (stereo not given)	0.5	-0.1	-1.1	-7.9
Cc1ccc(C(C)C)c(OCC(=O)N/N=C/c2ccc(O)c(O)c2)c1	0.8	-0.1	46.5*	0.2
SMILES	GPR151 activ	FBW7 act	TEAD-YAP inh	MITF inh
O=C(Cc1cccc(F)c1)Nc1ccc(N2CCC(NCC3CCOCC3)CC2)cc1	1.7	-0.3	-7.5	-6.5
Cc1ccc2nc(-c3cc(N)cc(N)c3)oc2c1	-2.8	-0.1	55.6*	9.1
O=C(N/N=C/c1ccc(O)cc1O)c1cccs1	-4.5	-0.1	-25.3	82.5*
Cc1cc(=O)[nH]c(N/N=C/c2ccc(OC(=O)c3ccc(Br)o3)cc2)n1	1.4	0.0	0.0	3.1
CC(C)(C)c1ccc(-c2nc(-c3ccccn3)no2)cc1	-9.0	0.0	96.2*	8.9
Cc1cc(Nc2ccc(Oc3ccccc3)cc2)nc(Nc2cccnc2)n1	-0.7	0.3	-8.3	12.4
COc1ccccc1Nc1nc(-c2cccc(NC(C)=O)c2)cs1	2.0	0.0	-67.0	-1.9
Cc1ccc(-c2cn3nc(C)c(C)nc3n2)cc1	-5.1	0.0	46.1*	-3.2
COc1cccc(-c2cn3c4c(=O)n(C)c(=O)n(C)c4nc3n2Cc2ccccc2)c1	0.3	0.5	3.3	3.8
CC(C)(C)c1ccc(-c2nc3cc(NC(=O)c4ccc(Br)o4)ccc3o2)cc1	0.1	0.3	37.0*	-9.7
Cc1cccc(OCC(=O)Nc2ccc(F)c([N+](=O)[O-])c2)c1	0.5	-0.3	32.0*	1.1
COc1ccccc1NC(=O)c1nn(-c2ccccc2OC)c(=O)c2ccccc12	2.3	0.0	-4.2	11.7
Cc1c(C(=O)C(=O)N2CCC(C)CC2)c2ccccc2n1C	0.2	-0.1	-7.8	2.5
O=C(O)c1cccc(NC(=O)c2ccc(-c3ccccc3)cc2)c1	2.8	0.1	41.2*	-3.7
CCCCOc1c(I)cc(CNCCN(C)C)cc1OCC	-0.9	0.1	-3.5	-10.8
Nc1cccc(-c2cnn3c(N4CCN(c5ccccn5)CC4)ccnc23)c1	-0.1	0.0	-4.0	-3.0
c1ccc(OCCNc2ccnc(NCc3ccc4c(c3)OCO4)n2)cc1	1.6	-0.1	-25.4	5.1
CC(NC(=O)c1cnc2ccccn12)c1ccc(F)cc1 (stereo not given)	0.2	2.8*	11.2	23.6
CSCC[C@@H](C(=O)NC1CCCCCC1)N1Cc2ccccc2C1=O	-0.6	0.3	-12.2	14.2
COc1ccc(C(=CCl)c2ccc(OC)cc2)cc1	2.3	-0.1	41.6*	-9.1
COc1ccccc1NC(=O)c1ccc(C)c(S(=O)(=O)Nc2ccccc2OC)c1	2.2	-0.2	-4.4	2.9
Cc1cc(F)ccc1NC(=O)CSc1ccsc1[N+](=O)[O-]	1.2	-0.3	5.8	13.5
O=C(Nc1nc(-c2ccccn2)cs1)c1ccc(Oc2ccccc2)cc1	-1.3	-0.1	43.0*	0.4
CCCN1C(=O)C(O)(CC(=O)c2ccccc2O)c2cc(Br)ccc21 (stereo not given)	0.5	-0.1	38.0*	-0.5
CCOc1cc(/C=C2/C(=N)N3N=C(CC)SC3=NC2=O)cc(Cl)c1OCCOc1ccc(C)cc1C	1.1	0.0	-1.3	5.2
SMILES	GPR151 activ	FBW7 act	TEAD-YAP inh	MITF inh
CN(CCc1ccccc1)C(=O)c1ccc2c(c1)CC(c1nc3ccc(-c4ccnc(N)n4)cc3[nH]1)CO2 (stereo not given)	2.0	0.0	73.3*	-14.3
CCOc1ccc(S(=O)(=O)Nc2ccc3nc(C)n(-c4ccc(F)cc4)c(=O)c3c2)c(OCC)c1	-1.3	0.8	49.8*	25.3
COc1cccc(C2=NN3C(C2)c2cccc(OC)c2OC3c2ccc(F)c(F)c2)c1 (stereo not given)	-1.5	0.4	26.1	6.9
CCc1ccc(NC(=O)C2CC(=O)N(c3ccc(OC)cc3)C2)cc1 (stereo not given)	-0.6	-0.2	-3.3	-6.3
Nc1c2ccccc2nc2ccccc12	-0.4	0.6	74.5*	21.1
O=C(NCC1Cc2cc(Cl)cc(-c3ncccn3)c2O1)c1ccc(N2CCCC2)cc1 (stereo not given)	-0.6	0.0	45.5*	1.9
COc1cc(NC(=O)c2cnc(N3CCc4ccccc4C3)s2)cc(OC)c1OC	-1.4	0.0	42.0*	-0.7
Cc1ccc(S(=O)(=O)Nc2nc3ccccc3nc2Nc2cccc(N(C)C)c2)cc1	-0.1	-0.1	35.3*	12.1
COc1cc(Nc2nc(NCCc3ccc(O)cc3)c3ncn(-c4ccsc4)c3n2)cc(OC)c1OC	-1.4	0.0	36.0*	3.3
O=S(=O)(Nc1ccc(Br)c2cccnc12)c1ccccc1	-1.9	-0.1	32.8*	18.8
O=C(CSc1nc2ccccc2c(=O)[nH]1)N1CCc2ccccc2C1	0.1	0.0	-2.1	14.6

High-throughput results (PubChem BioAssay)
